Source: PubChem (NMMLSC)
Rows were chosen to be rich in hits. Some 3.5% of all compounds tested hit in one or more screens of this group.
Anthrax LF inh2: Bacillus anthracis LF protease inhibitors, primary screen, biochemical, multiplex microsphere, MLPCN library; Lethal factor (Bacillus anthracis), P15917; 360,000 tested, 0.12% active; multiplex microsphere protease cleavage assay; AID 588501, 2011; inhibition, % at 10 µM
Target sequence (P15917 whole entry, looked up): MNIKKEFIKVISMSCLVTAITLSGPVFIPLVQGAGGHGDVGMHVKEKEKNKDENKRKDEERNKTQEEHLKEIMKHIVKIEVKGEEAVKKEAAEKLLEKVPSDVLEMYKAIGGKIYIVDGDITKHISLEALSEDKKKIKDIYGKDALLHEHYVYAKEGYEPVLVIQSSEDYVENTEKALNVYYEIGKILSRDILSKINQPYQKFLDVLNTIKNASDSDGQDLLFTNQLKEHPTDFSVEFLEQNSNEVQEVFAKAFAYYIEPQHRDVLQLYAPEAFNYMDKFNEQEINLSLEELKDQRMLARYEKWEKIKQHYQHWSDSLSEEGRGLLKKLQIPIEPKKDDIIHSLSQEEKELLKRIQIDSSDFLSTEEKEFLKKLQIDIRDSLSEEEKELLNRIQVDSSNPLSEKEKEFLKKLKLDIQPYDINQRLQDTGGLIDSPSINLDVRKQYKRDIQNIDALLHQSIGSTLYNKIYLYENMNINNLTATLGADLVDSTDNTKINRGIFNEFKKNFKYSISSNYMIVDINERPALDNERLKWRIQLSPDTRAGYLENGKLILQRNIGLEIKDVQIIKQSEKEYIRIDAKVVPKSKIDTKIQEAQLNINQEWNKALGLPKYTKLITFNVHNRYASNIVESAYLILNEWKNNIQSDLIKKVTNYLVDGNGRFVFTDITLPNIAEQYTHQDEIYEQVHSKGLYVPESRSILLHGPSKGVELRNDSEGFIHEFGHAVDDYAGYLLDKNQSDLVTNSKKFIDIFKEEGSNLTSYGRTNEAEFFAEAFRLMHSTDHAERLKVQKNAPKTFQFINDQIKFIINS
BoNT-A LC inh2: BoNT/A light chain protease inhibitors, primary screen, biochemical, flow cytometry, MLPCN library. Botulinum neurotoxin type A light chain protease (Clostridium botulinum A str. ATCC 3502). multiplex microsphere protease substrate cleavage. inhibition, % at 10 µM. 360,000 tested, 0.17% active
Bead autofluor: counter-screen for toxin protease inhibitors: compound fluorescence; 360,000 tested, 3.1% active; fluorescence intensity (no concentration beside the values); AID 624483; compound autofluorescence counterscreen, microsphere flow cytometry; stronger effect = higher value; in the data active means fluorescence intensity above about 16000; inconclusive means no clear call, values can overlap the other calls
BoNT-F LC inh: BoNT/F light chain protease inhibitors, primary screen, biochemical, flow cytometry, MLPCN library | Botulinum neurotoxin type F light chain protease (Clostridium botulinum) | Multiplex microsphere protease cleavage assay | inhibition, % at 10 µM | 360,000 tested, 0.22% active | AID 588497, 2011; in the data active means inhibition above about 35%, passing the limit was not always enough; inconclusive means no clear call, values can overlap the other calls
A number is an active result. Unless noted, no stated cut-off is given here; in the data, active means inhibition above about 30%; inconclusive means no clear call, values can overlap the other calls; inactive means below that.

Screening Cc1nn2c(-c3ccncc3)nnc2c2ccccc12 returned Anthrax LF inh2 inactive, BoNT-A LC inh2 inactive, Bead autofluor inactive and BoNT-F LC inh inactive.
CCC(C)(C(=O)NC1CCCC1)N(C(=O)Cc1cccs1)c1c(C)n(C)n(-c2ccccc2)c1=O (stereo not drawn) was read as Anthrax LF inh2 inactive, BoNT-A LC inh2 inactive, Bead autofluor inactive and BoNT-F LC inh inactive.
CCc1nnc(NC(=O)CSc2nnc(CNc3ccc(F)cc3)n2C2CCCCC2)s1 was read as Anthrax LF inh2 inactive, BoNT-A LC inh2 inactive, Bead autofluor 16238 and BoNT-F LC inh inactive.
`O=C(c1ccco1)n1nc(-c2ccco2)nc1SCc1ccccc1` gave Anthrax LF inh2 inactive, BoNT-A LC inh2 inactive, Bead autofluor 21774 and BoNT-F LC inh inactive.
COc1ccc(-c2cc(C(F)(F)F)n3nc(C(N)=O)cc3n2)cc1 was read as Anthrax LF inh2 inactive, BoNT-A LC inh2 inactive, Bead autofluor inactive and BoNT-F LC inh inactive.
`COc1ccccc1Oc1coc2cc(OC(=O)N3CCOCC3)ccc2c1=O` gave Anthrax LF inh2 inactive, BoNT-A LC inh2 inactive, Bead autofluor 22043 and BoNT-F LC inh inactive.
For CCOc1ccc(C2C(C#N)=C(C)NC3=C2C(=O)c2ccccc23)cc1 (stereo not drawn) the results were Anthrax LF inh2 inactive, BoNT-A LC inh2 inactive, Bead autofluor 22424 and BoNT-F LC inh inactive.
`CCOC(=O)C1=C(C)N(CCCC(=O)O)C(=O)NC1c1ccccc1OS(=O)(=O)c1ccc(C)cc1` (stereo not drawn) gave Anthrax LF inh2 inactive, BoNT-A LC inh2 inactive, Bead autofluor inactive and BoNT-F LC inh inactive.
Screening O=C(Nc1c(-c2ccccc2)nc2ccccn12)c1ccccc1 returned Anthrax LF inh2 inactive, BoNT-A LC inh2 inactive, Bead autofluor inactive and BoNT-F LC inh inactive.
`CSc1nc(NCC(C)O)c2c3c(sc2n1)CN(C)CC3` (stereo not drawn) gave Anthrax LF inh2 inactive, BoNT-A LC inh2 inactive, Bead autofluor inactive and BoNT-F LC inh inconclusive.
Screening Cc1c(C(=O)NCc2ccc([N+](=O)[O-])cc2)sc(=O)n1Cc1ccc2c(c1)OCO2 returned Anthrax LF inh2 inactive, BoNT-A LC inh2 inactive, Bead autofluor inactive and BoNT-F LC inh inactive.
Cc1cc(C)c(C(N)=O)c(SCC(=O)c2cc(C)n(-c3cc(C)on3)c2C)n1 was read as Anthrax LF inh2 inactive, BoNT-A LC inh2 inactive, Bead autofluor inactive and BoNT-F LC inh inactive.
Screening CC(=O)c1cccc(NC(=O)c2csc(-n3nc(C)cc3C(F)(F)F)n2)c1 returned Anthrax LF inh2 inactive, BoNT-A LC inh2 inconclusive, Bead autofluor 22022 and BoNT-F LC inh inactive.
For O=C(CSc1nc2ccccc2[nH]1)NCCCn1ccnc1 the results were Anthrax LF inh2 inactive, BoNT-A LC inh2 inactive, Bead autofluor 16490 and BoNT-F LC inh inactive.
For Cn1c(SC/C=C/c2ccccc2)nnc1-c1cccs1 the results were Anthrax LF inh2 inactive, BoNT-A LC inh2 inactive, Bead autofluor inconclusive and BoNT-F LC inh inactive.
For Cc1c(NC(=O)C(=O)/C=C(/O)c2ccccc2)c(=O)n(-c2ccccc2)n1C the results were Anthrax LF inh2 inactive, BoNT-A LC inh2 inactive, Bead autofluor inactive and BoNT-F LC inh inactive.
`O=C(COC(=O)c1cc(=O)[nH]c2ccccc12)Nc1nc(-c2ccccc2)cs1` gave Anthrax LF inh2 inactive, BoNT-A LC inh2 inactive, Bead autofluor inactive and BoNT-F LC inh inactive.
`O=C(c1ccco1)n1nc(-c2ccccc2)nc1SCc1ccccc1` gave Anthrax LF inh2 inactive, BoNT-A LC inh2 inactive, Bead autofluor inconclusive and BoNT-F LC inh inactive.
Screening Cc1ccc(NS(=O)(=O)c2ccc(C(=O)N3CCCC(C(F)(F)F)C3)cc2)cc1 (stereo not drawn) returned Anthrax LF inh2 inactive, BoNT-A LC inh2 inactive, Bead autofluor inactive and BoNT-F LC inh inactive.
COCCCNC(=O)C1C2C=CC3(CN(Cc4ccc(C)cc4)C(=O)C13)O2 (stereo not drawn) was read as Anthrax LF inh2 inactive, BoNT-A LC inh2 inactive, Bead autofluor 23422 and BoNT-F LC inh inactive.
`Cn1nnnc1SCCNCc1ccc(Cl)cc1` gave Anthrax LF inh2 inactive, BoNT-A LC inh2 inconclusive, Bead autofluor 17333 and BoNT-F LC inh inactive.
Screening CC1(C)CC(=O)C2=C(C1)N(CC1CCCO1)C(=O)C2(NC(=O)c1cccnc1)C(F)(F)F (stereo not drawn) returned Anthrax LF inh2 inactive, BoNT-A LC inh2 inactive, Bead autofluor 17055 and BoNT-F LC inh inactive.
For COC(=O)C1CCN(C(=O)c2ccc(Cl)c(S(=O)(=O)NCc3cccnc3)c2)CC1 the results were Anthrax LF inh2 inactive, BoNT-A LC inh2 inconclusive, Bead autofluor 23363 and BoNT-F LC inh inactive.
Screening COc1cc(CN2CCC(n3nccc3NC(=O)c3ccc4c(c3)OCO4)CC2)ccc1O returned Anthrax LF inh2 inactive, BoNT-A LC inh2 inactive, Bead autofluor inactive and BoNT-F LC inh inactive.
For C#CCN1C(C)=CC(=O)[C@@H](O)[C@H]1c1ccccc1Br the results were Anthrax LF inh2 inactive, BoNT-A LC inh2 inactive, Bead autofluor inactive and BoNT-F LC inh inactive.
Screening CC(C)(C)c1ccc(-c2nc(C#N)c(NCc3cccnc3)o2)cc1 returned Anthrax LF inh2 inactive, BoNT-A LC inh2 inactive, Bead autofluor 17505 and BoNT-F LC inh inactive.
`O=P(c1ccccc1)(c1ccccc1)C(O)c1ccc(Br)cc1` (stereo not drawn) gave Anthrax LF inh2 inactive, BoNT-A LC inh2 inactive, Bead autofluor inactive and BoNT-F LC inh inconclusive.
For Cc1cc2c(c(C)c1CCO)C(=O)[C@H](C)C2 the results were Anthrax LF inh2 inactive, BoNT-A LC inh2 inactive, Bead autofluor inactive and BoNT-F LC inh inactive.
CC1CC(=O)N(CC(=O)Nc2ccc3c(c2)OCCO3)c2ccccc2S1 (stereo not drawn) was read as Anthrax LF inh2 inactive, BoNT-A LC inh2 inactive, Bead autofluor 16421 and BoNT-F LC inh inactive.
For Cc1nn2c(-c3ccc(Cl)cc3)nnc2s1 the results were Anthrax LF inh2 inactive, BoNT-A LC inh2 inactive, Bead autofluor 23339 and BoNT-F LC inh inactive.
CCOc1ccc(N2CC(C(=O)Nc3ccc(S(=O)(=O)NCC4CCCO4)cc3)CC2=O)cc1 (stereo not drawn) was read as Anthrax LF inh2 inactive, BoNT-A LC inh2 inactive, Bead autofluor inactive and BoNT-F LC inh inactive.
COc1ccc(S(=O)(=O)NCc2ccccn2)cc1OC was read as Anthrax LF inh2 inactive, BoNT-A LC inh2 inactive, Bead autofluor inactive and BoNT-F LC inh inconclusive.
`O=C(NCc1ccc(Cl)nc1)c1csc([C@@H]2C[C@H](O)[C@@H](CO)O2)n1` gave Anthrax LF inh2 inactive, BoNT-A LC inh2 inactive, Bead autofluor inactive and BoNT-F LC inh inactive.
Screening CCOc1cc(NC(=S)NCC2CCCO2)c(OCC)cc1NC(=O)c1ccccc1 (stereo not drawn) returned Anthrax LF inh2 inactive, BoNT-A LC inh2 inactive, Bead autofluor 24364 and BoNT-F LC inh inactive.
Screening C=CCn1c(=O)/c(=C/c2ccc(O)cc2)s/c1=C(/C#N)c1nnc2n1CCCCC2 returned Anthrax LF inh2 inactive, BoNT-A LC inh2 inactive, Bead autofluor inactive and BoNT-F LC inh inactive.
Screening CN(C)c1ccc(-c2noc(C3CCN(S(=O)(=O)c4ccc(C(=O)O)cc4)CC3)n2)cc1 returned Anthrax LF inh2 inactive, BoNT-A LC inh2 inconclusive, Bead autofluor 22586 and BoNT-F LC inh inactive.
`CCN1CC2CCCC3(C1)C(=O)NC1(CCCCC1)N=C23` (stereo not drawn) gave Anthrax LF inh2 inactive, BoNT-A LC inh2 inactive, Bead autofluor 21486 and BoNT-F LC inh inactive.
O=C(C1CCC(CNS(=O)(=O)c2cccc3nsnc23)CC1)N1CCN(c2ccccn2)CC1 (stereo not drawn) was read as Anthrax LF inh2 inactive, BoNT-A LC inh2 inactive, Bead autofluor inactive and BoNT-F LC inh inactive.
